Measured values taken from PubChem BioAssay (EPA / NIEHS).
Results filed as inconclusive are left out. Calls of active or inactive are those of the source. Rule for the calls, unless noted: active = hit-call score of the fitted dose curve at least 0.9, where 1 is the maximum; inconclusive = response in the unintended direction; inactive = score below 0.9.

What was measured:
[1] = CCTE_Mundy_HCI_Cortical_NOG_BPCount: CCTE's Neurite Outgrowth Assay in rat cortical cells for Branch Point Count, Mundy Lab (AID 2284237; active = hit-call score of the fitted dose curve at least 0.9, where 1 is the maximum; inactive = score below 0.9)
Method in brief: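 Measured 50.33 h after dosing, this morphology endpoint uses rat primary cortical cultures labelled for betaIII-tubulin. Branch points are quantified by high-content imaging, with DMSO as negative control and baseline.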

[2] = CCTE_Mundy_HCI_hNP1_Casp3_7: CCTE's Caspase-Glo 3/7 Assay in human neuroprogenitor cells for Apoptosis, Mundy Lab (AID 2284240; active = hit-call score of the fitted dose curve at least 0.9, where 1 is the maximum; inactive = score below 0.9)
Method in brief: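 Apoptosis is scored by activated caspase-3/7 luminescence in WA09-derived neural progenitor cells, measured 26.5 h after chemical dosing. Values represent gain of signal relative to DMSO vehicle.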

[3] = CCTE_Mundy_HCI_hNP1_CellTiter: CCTE's Cell Titer-Glo 2 Assay in human neuroprogenitor cells for Viability, Mundy Lab (AID 2284241);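 for AC50: a hit is a drop in ATP luminescence versus DMSO meaning reduced viability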
Method in brief: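 Human neural progenitor cells (hNP1, WA09-derived) were plated on poly-L-ornithine/laminin and grown 40 to 44 hours at 37 °C, 5% CO2 before chemical addition. Twenty-four hours later, ATP was measured by CellTiter-Glo luminescence; loss of signal versus DMSO indicates reduced viability.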

[4] = IUF_NPC2c_oligodendrocyte_migration_120hr: Leibniz Research Institute for Environmental Medicine (IUF) 120-hour Neural Progenitor Cell Migration Assay for Oligodendrocyte Migration (NPC2c) (AID 2284297; active = hit-call score of the fitted dose curve at least 0.9, where 1 is the maximum; inactive = score below 0.9;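 note: O4-positive oligodendrocyte migration distance divided by radial glia migration distance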)
Method in brief: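 Using fetal brain neural progenitor spheres differentiating in N2 medium at 37C, compounds were present for 120 h. Oligodendrocyte migration distance, normalized to radial glia migration, was measured from imaged O4 staining.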

[5] = IUF_NPC2a_radial_glia_migration_120hr: Leibniz Research Institute for Environmental Medicine (IUF) 120-hour Neural Progenitor Cell Migration Assay for Radial Glia Migration (NPC2a) (AID 2284298; active = hit-call score of the fitted dose curve at least 0.9, where 1 is the maximum; inactive = score below 0.9)
Method in brief: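 Exposure of 0.3 mm primary hNPC spheres runs day 0 to 120 h with a half-volume medium change at day 3. Fixed cells get Hoechst staining; high-content analysis of nuclear positions yields radial glia migration distance per well, compared against DMSO controls.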

[6] = IUF_NPC2a_radial_glia_migration_72hr: Leibniz Research Institute for Environmental Medicine (IUF) 72-hour Neural Progenitor Cell Migration Assay for Radial Glia Migration (NPC2a) (AID 2284299; active = hit-call score of the fitted dose curve at least 0.9, where 1 is the maximum; inactive = score below 0.9)
Method in brief: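 Human fetal cortex (GW 16-19) neural progenitor spheres, 0.3 mm, plated on poly-D-lysine/laminin in N2 differentiation medium with compound from day 0. Radial glia migration distance (um, sphere core edge to migration edge) measured manually in four directions on 72 h brightfield images; well mean used.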

[7] = IUF_NPC2b_neuronal_migration_120hr: Leibniz Research Institute for Environmental Medicine (IUF) 120-hour Neural Progenitor Cell Migration Assay for Neuron Migration (NPC2b) (AID 2284300; active = hit-call score of the fitted dose curve at least 0.9, where 1 is the maximum; inactive = score below 0.9)
Method in brief: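 Fetal human NPC spheres migrate on PDL/laminin during 120 h compound treatment; neuronal migration distance, glia-normalized, scored versus DMSO control.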

[8] = IUF_NPC3_neuronal_differentiation_120hr: Leibniz Research Institute for Environmental Medicine (IUF) 120-hour Neuronal Differentiation Assay (NPC3) (AID 2284301; active = hit-call score of the fitted dose curve at least 0.9, where 1 is the maximum; inactive = score below 0.9)
Method in brief: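 Single 0.3 mm neurospheres from human fetal cortex were plated in differentiation medium containing test compound. Medium was half-replaced on day 3. After 120 h cells were fixed, immunostained and imaged, and neuronal fraction was scored against DMSO control.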

[9] = IUF_NPC4_neurite_length_120hr: Leibniz Research Institute for Environmental Medicine (IUF) 120-hour Neuronal Morphology Assay for Neurite Length (NPC4) (AID 2284302; active = hit-call score of the fitted dose curve at least 0.9, where 1 is the maximum; inactive = score below 0.9)
Method in brief: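 Read-out is mean neurite length in µm of TUBB3-positive neurons, skeletonized from high-content fluorescence images after 120 h. Single 0.3 mm primary human neural progenitor spheres differentiated on poly-D-lysine/laminin under continuous compound exposure; DMSO was baseline.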

[10] = IUF_NPC5_oligodendrocyte_differentiation_120hr: Leibniz Research Institute for Environmental Medicine (IUF) 120-hour Oligodendrocyte Differentiation Assay (NPC5) (AID 2284304);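 note: primary human fetal neural progenitor spheres plated to migrate and differentiate; share of O4-positive cells among Hoechst nuclei found by CNN image analysis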
Method in brief: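 After plating on poly-D-lysine/laminin, fetal-derived hNPC spheres differentiated for 120 h at 37C in compound-containing N2 medium, refreshed by half on day 3. O4 immunostaining over Hoechst nuclei in the migration zone gave oligodendrocyte percentage relative to DMSO.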

[11] = IUF_NPC4_neurite_area_120hr: Leibniz Research Institute for Environmental Medicine (IUF) 120-hour Neuronal Morphology Assay for Neurite Area (NPC4) (AID 2284305)
Method in brief: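 Neurite area is read out as the mean pixel area, excluding nuclei, of skeletonized TUBB3-positive neurons imaged after 120 h. Primary human neural progenitor spheres differentiated on poly-D-lysine/laminin with compound present from day 0. Activity was referenced to DMSO controls.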

[12] = IUF_NPC2-5_cytotoxicity_72hr: Cytotoxicity Assessment at 72 hours in the Leibniz Research Institute for Environmental Medicine (IUF) Neural Progenitor Cell Migration and Differentiation Assay for Cytotoxicity (NPC2-5) (AID 2284306);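 note: LDH release into supernatant measured by resorufin fluorescence marking membrane damage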
Method in brief: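 Membrane integrity loss was scored from fluorescence (RFU) of resorufin generated by LDH in culture supernatant, 72 h after dosing. Differentiating human progenitor spheres received seven serial compound concentrations alongside a solvent control.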

[13] = IUF_NPC2-5_cytotoxicity_120hr: Cytotoxicity Assessment at 120 hours in the Leibniz Research Institute for Environmental Medicine (IUF) Neural Progenitor Cell Migration and Differentiation Assay (NPC2-5) (AID 2284307);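 for AC50: LDH released into supernatant as membrane damage marker via resorufin fluorescence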
Method in brief: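 Membrane-integrity loss is quantified by LDH in supernatant after five days of exposure of migrating, differentiating human fetal NPC spheres; seven serially diluted concentrations are tested with DMSO kept at or below 0.1%.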

[14] = IUF_NPC2-5_cell_number_120hr: Cell Number Assessment at 120 hours in the Leibniz Research Institute for Environmental Medicine (IUF) Neural Progenitor Cell Migration and Differentiation Assay (NPC2-5) (AID 2284308; active = hit-call score of the fitted dose curve at least 0.9, where 1 is the maximum; inactive = score below 0.9;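 note: count of Hoechst-stained nuclei in migration zone around plated human neural progenitor spheres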)
Method in brief: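 Seven-point serial dilutions plus solvent control were applied to plated 0.3 mm hNPC spheres at differentiation start, with medium half-replaced at day 3. Nuclei positive for Hoechst in the migration zone were enumerated at 120 h.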

[15] = TAMU_PeakParms_SingleDonor1434_QT: Texas A&M University (TAMU) 1.5-hr Human Induced Pluripotent Stem Cell (iPSC)-derived Cardiomyocytes Calcium (Ca+2) Flux Assay for Cardiotoxicity: QT (decay-rise ratio) (AID 2284235)
Method in brief: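 iPSC-derived cardiomyocytes (single donor 1434) dosed at 0.2, 1, 10, 100 uM final in 0.5% DMSO, 90 min at 37C. Ca2+ flux fluorescence decay/rise ratio; EC05 (5% increase versus DMSO) as POD, excluding beat-arrest and severe-notch data.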

[16] = VALA_TUBHUV_Agonist_CellCount: Viability Assessment in the VALA Sciences human Umbilical Vein Endothelial Tubule Formation (TUBHUV) Agonism Assay (AID 2284309)
Method in brief: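 HUVEC co-cultured 1:3 with HDF for 3 days in 10 ng/ml VEGF, then compounds added in VEGF medium for a further 3 days (72 h). Nuclear-stain/CD31 imaging cell count. Positive-direction fit versus 0.1% DMSO vehicle.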

[17] = VALA_TUBHUV_Antagonist_CellCount: Viability Assessment in the VALA Sciences human Umbilical Vein Endothelial Tubule Formation (TUBHUV) Antagonism Assay (AID 2284310)
Method in brief: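 HUVEC co-cultured with HDF (1:3) 3 days in 10 ng/ml VEGF, then 3 days with compounds in VEGF medium. Fixed, nuclear stain and CD31 immunofluorescence, imaged; cell counts fitted versus 0.1% DMSO, loss of signal read as lower viability.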

[18] = TAMU_HCS_1.5hr_SingleDonor1434_Cytotoxicity: Cytotoxicity Assessment using High-content Screening (HCS) Fluorescent Imaging for the Texas A&M University (TAMU) 1.5-hr Human Induced Pluripotent Stem Cell (iPSC)-derived Cardiotoxicity Assay (AID 2284234)
Method in brief: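 Human iPSC-derived cardiomyocytes dosed at 0.2, 1, 10, 100 uM final (0.5% DMSO) for 90 min at 37 C. Hoechst 33342-stained nuclei counted by 10x high-content imaging; POD is EC10, a 10% drop in total cell count versus DMSO.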

[19] = VALA_TUBIPS_Agonist_TubuleLength: VALA Sciences human iPS-derived Endothelial Tubule Formation (TUBIPS) Agonism Assay (AID 2284311)
Method in brief: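 Human iPS-derived endothelial cells were exposed to compound for 72 h. Tubule formation was imaged by high-content fluorescence and scored as gain of signal relative to DMSO vehicle (agonist mode).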

[20] = CCTE_Mundy_HCI_Cortical_Synap_Neur_Matur_NeuronCount: CCTE's Synaptogenesis and Neurite Maturation Assay in rat cortical cells for Neuron Count, Mundy Lab (AID 2284242);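 for AC50: neuron number from Hoechst nuclei and MAP2 staining by high-content imaging; hits reduce neuron count versus DMSO baseline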
Method in brief: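 Rat primary cortical cells received AraC at DIV 5 to arrest glia, then were dosed with chemicals at DIV 7 through DIV 12. Fixed cells were stained for nuclei, MAP2 and synaptophysin, and neurons were counted by high-content imaging relative to DMSO.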

Measured: AC50

OCC(O)CO
inactive: [1] | [2] | [3] | [4] | [5] | [6] | [7] | [8] | [9] | [10] | [11] | [12] | [13] | [14]

CCc1nc(N)nc(N)c1-c1ccc(Cl)cc1
inactive: [15]

CCCCC(CC)COP(=O)(OCC(CC)CCCC)OCC(CC)CCCC (centres undefined)
inactive: [16] | [17]

Nc1nc(Cl)nc2c1ncn2[C@H]1C[C@H](O)[C@@H](CO)O1
active: [16] 1.56 µM
inactive: [17]

Cc1occc(=O)c1O
inactive: [18] | [15]

COC(=O)[C@H]1[C@H]2C[C@@H]3c4[nH]c5cc(OC)ccc5c4CCN3C[C@H]2C[C@@H](OC(=O)c2cc(OC)c(OC)c(OC)c2)[C@@H]1OC
inactive: [18] | [15] | [16] | [19]

O=C(O)CC(O)(CC(=O)O)C(=O)O
inactive: [18] | [15]

O=C1OC(c2ccc(O)cc2)(c2ccc(O)cc2)c2ccccc21
inactive: [16] | [17] | [19]

O=C1NC(=O)C(c2ccccc2)(c2ccccc2)N1
inactive: [2] | [20] | [4] | [5] | [6] | [7] | [8] | [9] | [10] | [11] | [12] | [13] | [14]

CC(=O)CC(c1ccccc1)c1c(O)c2ccccc2oc1=O (centres undefined)
inactive: [1] | [2] | [20] | [4] | [5] | [6] | [7] | [8] | [9] | [10] | [11] | [12] | [13] | [14]

Cc1ccc(-c2cc(C(F)(F)F)nn2-c2ccc(S(N)(=O)=O)cc2)cc1
inactive: [16] | [17] | [19]

CN(C)CCCN1c2ccccc2Sc2ccc(Cl)cc21
active: [2] 11.6 µM | [3] 24.7 µM | [20] 13.7 µM | [4] 16.1 µM | [5] 14.2 µM | [6] 15.1 µM | [7] 15 µM | [8] 7.59 µM | [9] 6.02 µM | [10] 0.756 µM | [11] 8.38 µM | [12] 15.3 µM | [13] 5.75 µM | [14] 12.8 µM
